{"source": "the supplement of paper PMC10849652", "note": "The full data set covers some 7,900 targets. This sample favours those with a hit. About 0.6% of all pairs of compound and target were hits. A number with no mark means an inactive call."}
{"compound": "C1=CC=C(C=C1)C2=NC(=C(N2)C3=CC=NC=C3)C4=CC(=C(C=C4)Cl)O", "assay": "log2 fold change, soluble protein after heating vs DMSO (PISA); higher = thermal stabilisation; K562 cells, 10 uM, 30 min; active = over 0.2 and 3.5 SD of the protein, either way, in both replicates (recomputed)", "summary_of_the_method": "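For each measurement, 10 μM compound was applied for 30 min to K562 cells at 2×10^6 cells/mL. Aliquots were heated for 3 min across 48°C-58°C, pooled, and extracted in PBS with 0.5% NP-40 at 4°C; the supernatant after 21,000xg for 90 min was soluble protein. This was quantified by TMTpro 16plex LC-MS/MS with channel sums equalised, and thermal stability was reported relative to control samples from duplicates, on a log2 fold-change scale.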"}
{"target": "MED25 isoform 3 (UniProt Q71SY5)", "log2 fold change": 0.062}
{"target": "MCOLN3 (UniProt Q8TDD5)", "log2 fold change": -0.049}
{"target": "MAPK14 (UniProt Q16539)", "log2 fold change": "1.04 (active)"}
{"target": "LRFN1 (UniProt Q9P244)", "sequence (Q9P244 whole entry, looked up)": "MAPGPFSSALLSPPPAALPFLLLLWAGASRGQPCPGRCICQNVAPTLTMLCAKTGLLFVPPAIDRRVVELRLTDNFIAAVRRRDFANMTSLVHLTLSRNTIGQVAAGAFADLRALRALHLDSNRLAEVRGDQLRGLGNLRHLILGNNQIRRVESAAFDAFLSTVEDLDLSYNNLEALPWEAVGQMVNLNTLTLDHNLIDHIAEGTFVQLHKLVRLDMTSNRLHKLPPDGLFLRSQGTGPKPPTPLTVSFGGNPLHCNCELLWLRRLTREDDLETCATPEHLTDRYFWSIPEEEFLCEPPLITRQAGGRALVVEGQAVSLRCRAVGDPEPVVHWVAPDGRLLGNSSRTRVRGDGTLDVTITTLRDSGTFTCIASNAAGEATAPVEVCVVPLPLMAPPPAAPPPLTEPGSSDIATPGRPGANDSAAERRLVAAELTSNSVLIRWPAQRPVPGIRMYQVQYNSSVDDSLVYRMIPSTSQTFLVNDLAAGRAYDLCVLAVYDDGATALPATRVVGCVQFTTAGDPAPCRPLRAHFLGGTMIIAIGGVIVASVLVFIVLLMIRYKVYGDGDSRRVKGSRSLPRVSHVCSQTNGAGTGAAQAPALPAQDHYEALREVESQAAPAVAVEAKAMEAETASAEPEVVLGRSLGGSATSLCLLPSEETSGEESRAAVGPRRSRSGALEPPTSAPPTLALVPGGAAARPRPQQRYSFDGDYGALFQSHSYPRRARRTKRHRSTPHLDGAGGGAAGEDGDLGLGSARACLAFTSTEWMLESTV", "log2 fold change": -0.038}
{"target": "MAPK11 (UniProt Q15759)", "sequence (Q15759 whole entry, looked up)": "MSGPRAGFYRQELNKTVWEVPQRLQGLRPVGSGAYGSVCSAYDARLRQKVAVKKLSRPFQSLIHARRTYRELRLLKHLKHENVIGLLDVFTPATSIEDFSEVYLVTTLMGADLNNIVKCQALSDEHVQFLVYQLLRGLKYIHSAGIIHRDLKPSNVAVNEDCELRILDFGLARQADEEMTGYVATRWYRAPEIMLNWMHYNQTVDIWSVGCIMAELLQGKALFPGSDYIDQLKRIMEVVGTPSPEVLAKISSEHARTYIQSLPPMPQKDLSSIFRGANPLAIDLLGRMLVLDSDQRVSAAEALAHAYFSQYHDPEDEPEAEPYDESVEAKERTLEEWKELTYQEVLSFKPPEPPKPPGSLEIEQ", "log2 fold change": 0.744}
{"target": "MAP2K5 (UniProt Q13163)", "sequence (Q13163 whole entry, looked up)": "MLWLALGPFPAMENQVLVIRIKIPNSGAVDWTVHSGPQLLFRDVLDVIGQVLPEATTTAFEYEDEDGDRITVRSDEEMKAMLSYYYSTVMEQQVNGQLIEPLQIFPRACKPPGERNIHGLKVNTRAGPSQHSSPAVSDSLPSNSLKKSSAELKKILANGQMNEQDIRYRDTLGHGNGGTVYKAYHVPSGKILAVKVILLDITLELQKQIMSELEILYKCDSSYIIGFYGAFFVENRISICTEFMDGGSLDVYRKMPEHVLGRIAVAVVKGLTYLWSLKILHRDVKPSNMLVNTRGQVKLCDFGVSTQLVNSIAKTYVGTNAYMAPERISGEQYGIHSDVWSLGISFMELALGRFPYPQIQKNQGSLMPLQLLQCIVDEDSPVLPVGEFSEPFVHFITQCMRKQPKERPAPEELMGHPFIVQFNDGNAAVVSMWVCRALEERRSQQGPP", "log2 fold change": 0.145}
{"target": "IGFBP6 (UniProt P24592)", "sequence (P24592 whole entry, looked up)": "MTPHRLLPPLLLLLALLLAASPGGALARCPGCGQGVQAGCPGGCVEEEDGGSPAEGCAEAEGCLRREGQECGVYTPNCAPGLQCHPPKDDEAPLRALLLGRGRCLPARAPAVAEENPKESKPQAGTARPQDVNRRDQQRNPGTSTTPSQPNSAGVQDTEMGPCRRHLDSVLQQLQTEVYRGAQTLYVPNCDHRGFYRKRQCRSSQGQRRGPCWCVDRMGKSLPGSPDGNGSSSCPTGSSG", "log2 fold change": 0.131}
{"target": "KIF21A (UniProt H0YI78)", "log2 fold change": 0.1}
{"target": "KIZ (UniProt Q2M2Z5)", "sequence (Q2M2Z5 whole entry, looked up)": "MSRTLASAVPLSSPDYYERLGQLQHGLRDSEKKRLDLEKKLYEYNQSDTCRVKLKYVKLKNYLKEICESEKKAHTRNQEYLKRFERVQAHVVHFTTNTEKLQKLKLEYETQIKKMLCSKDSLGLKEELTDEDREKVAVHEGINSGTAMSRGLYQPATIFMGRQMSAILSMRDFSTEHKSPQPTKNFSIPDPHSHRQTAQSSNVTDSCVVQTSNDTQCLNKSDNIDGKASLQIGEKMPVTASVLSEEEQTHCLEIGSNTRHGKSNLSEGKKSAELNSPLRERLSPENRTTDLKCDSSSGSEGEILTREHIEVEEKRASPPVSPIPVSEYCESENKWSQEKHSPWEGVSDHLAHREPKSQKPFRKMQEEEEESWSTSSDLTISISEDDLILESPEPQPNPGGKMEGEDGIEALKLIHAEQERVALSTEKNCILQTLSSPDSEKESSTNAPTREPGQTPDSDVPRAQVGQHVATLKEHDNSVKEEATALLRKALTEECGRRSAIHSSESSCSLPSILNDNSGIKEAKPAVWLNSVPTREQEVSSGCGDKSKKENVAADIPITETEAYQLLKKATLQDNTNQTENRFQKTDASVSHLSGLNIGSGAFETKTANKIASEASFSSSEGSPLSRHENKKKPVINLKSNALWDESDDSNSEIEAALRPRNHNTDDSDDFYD", "log2 fold change": 0.103}
{"target": "LRRCC1 (UniProt Q9C099)", "log2 fold change": 0.257}
{"target": "ITPRID2 (UniProt P28290)", "log2 fold change": -0.213}
{"target": "MAML1 (UniProt Q92585)", "log2 fold change": -0.004}
{"target": "MAGEA8 (UniProt P43361)", "sequence (P43361 whole entry, looked up)": "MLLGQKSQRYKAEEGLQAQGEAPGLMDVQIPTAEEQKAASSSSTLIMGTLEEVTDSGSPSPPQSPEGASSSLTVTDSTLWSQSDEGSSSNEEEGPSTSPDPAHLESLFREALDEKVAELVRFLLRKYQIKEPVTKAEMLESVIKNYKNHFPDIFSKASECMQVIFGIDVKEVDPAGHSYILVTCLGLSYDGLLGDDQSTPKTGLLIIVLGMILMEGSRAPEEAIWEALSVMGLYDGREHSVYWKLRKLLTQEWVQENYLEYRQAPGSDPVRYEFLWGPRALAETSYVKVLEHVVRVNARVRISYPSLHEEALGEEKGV", "log2 fold change": -0.028}
{"target": "IKZF1 isoform 2 (UniProt Q13422)", "sequence (Q13422 whole entry, looked up)": "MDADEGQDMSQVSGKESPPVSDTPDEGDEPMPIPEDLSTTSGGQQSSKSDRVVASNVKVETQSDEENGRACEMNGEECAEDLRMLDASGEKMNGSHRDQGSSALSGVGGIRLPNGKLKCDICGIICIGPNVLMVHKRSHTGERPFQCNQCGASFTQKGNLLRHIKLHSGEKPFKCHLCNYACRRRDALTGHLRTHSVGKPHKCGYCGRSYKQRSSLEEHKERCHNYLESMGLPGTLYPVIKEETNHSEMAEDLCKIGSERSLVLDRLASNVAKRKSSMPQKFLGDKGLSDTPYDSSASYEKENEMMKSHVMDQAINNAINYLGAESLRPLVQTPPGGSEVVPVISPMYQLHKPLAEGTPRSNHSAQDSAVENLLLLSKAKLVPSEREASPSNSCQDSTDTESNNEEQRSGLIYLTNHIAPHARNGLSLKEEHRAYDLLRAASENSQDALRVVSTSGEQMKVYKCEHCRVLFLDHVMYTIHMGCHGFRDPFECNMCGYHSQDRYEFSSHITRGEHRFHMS", "log2 fold change": 0.047}
{"target": "MGRN1 isoform 2 (UniProt O60291)", "sequence (O60291 whole entry, looked up)": "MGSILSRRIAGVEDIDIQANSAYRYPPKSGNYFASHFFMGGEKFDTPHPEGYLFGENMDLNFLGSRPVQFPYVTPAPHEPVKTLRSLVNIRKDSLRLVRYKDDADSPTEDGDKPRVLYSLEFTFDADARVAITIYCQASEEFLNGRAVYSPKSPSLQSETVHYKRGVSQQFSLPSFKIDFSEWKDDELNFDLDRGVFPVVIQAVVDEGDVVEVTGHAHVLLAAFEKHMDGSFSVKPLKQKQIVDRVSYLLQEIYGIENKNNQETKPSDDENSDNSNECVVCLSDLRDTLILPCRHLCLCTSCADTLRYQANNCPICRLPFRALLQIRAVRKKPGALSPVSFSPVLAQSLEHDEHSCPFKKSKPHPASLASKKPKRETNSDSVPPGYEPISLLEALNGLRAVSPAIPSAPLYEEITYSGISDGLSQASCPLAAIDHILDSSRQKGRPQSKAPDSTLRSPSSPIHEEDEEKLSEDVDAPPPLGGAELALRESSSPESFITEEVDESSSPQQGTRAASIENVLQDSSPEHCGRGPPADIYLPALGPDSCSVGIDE", "log2 fold change": -0.095}
{"target": "JAK3 (UniProt P52333)", "sequence (P52333 whole entry, looked up)": "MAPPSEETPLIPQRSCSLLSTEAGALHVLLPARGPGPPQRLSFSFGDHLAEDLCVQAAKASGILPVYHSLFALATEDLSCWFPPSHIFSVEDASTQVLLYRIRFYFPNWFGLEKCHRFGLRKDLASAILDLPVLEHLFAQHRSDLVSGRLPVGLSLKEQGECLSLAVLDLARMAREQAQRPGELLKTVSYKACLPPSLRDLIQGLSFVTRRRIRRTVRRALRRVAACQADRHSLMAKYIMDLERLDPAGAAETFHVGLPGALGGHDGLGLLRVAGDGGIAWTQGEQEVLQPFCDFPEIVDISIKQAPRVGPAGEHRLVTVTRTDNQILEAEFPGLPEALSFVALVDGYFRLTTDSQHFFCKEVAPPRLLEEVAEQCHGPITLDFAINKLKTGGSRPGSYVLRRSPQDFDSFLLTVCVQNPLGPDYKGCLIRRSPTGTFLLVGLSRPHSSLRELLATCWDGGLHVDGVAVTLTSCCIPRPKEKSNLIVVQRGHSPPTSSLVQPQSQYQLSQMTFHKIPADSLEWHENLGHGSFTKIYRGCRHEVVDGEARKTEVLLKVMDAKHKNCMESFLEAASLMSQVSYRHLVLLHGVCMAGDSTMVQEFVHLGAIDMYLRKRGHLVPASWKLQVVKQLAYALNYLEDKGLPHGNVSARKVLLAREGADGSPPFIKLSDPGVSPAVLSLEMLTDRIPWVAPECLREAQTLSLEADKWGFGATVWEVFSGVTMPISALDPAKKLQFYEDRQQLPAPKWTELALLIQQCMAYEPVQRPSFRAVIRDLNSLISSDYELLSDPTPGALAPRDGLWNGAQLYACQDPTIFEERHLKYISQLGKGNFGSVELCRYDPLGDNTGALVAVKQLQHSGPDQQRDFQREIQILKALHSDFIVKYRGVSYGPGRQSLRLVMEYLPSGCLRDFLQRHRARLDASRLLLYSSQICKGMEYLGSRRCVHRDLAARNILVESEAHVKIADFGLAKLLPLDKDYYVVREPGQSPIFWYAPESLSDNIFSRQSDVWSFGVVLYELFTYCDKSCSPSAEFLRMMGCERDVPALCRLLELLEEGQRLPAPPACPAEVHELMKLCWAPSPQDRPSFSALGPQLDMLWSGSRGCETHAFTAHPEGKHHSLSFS", "log2 fold change": -0.207}
{"target": "LDLRAP1 (UniProt Q5SW96)", "log2 fold change": -0.118}
